# Compound activity (PubChem)
# Neddylation inh – inhibitors of human cullin neddylation; TR-FRET cullin neddylation, biochemical; inhibition, % at 25 µM; hit rate 0.58% among 360,000; AID 651699; in the data active = inhibition above about 36%
# GC-A act – GC-A (human) enzyme activation | P16066 | HEK293 GC-A cells, cGMP TR-FRET, EC30 ANP; 0% at EC30 ANP, 100% saturating ANP | activation, % at 10 µM | hit rate 0.14% among 370,000; in the data active = activation above about 40%
# Target sequence (P16066 whole entry, looked up): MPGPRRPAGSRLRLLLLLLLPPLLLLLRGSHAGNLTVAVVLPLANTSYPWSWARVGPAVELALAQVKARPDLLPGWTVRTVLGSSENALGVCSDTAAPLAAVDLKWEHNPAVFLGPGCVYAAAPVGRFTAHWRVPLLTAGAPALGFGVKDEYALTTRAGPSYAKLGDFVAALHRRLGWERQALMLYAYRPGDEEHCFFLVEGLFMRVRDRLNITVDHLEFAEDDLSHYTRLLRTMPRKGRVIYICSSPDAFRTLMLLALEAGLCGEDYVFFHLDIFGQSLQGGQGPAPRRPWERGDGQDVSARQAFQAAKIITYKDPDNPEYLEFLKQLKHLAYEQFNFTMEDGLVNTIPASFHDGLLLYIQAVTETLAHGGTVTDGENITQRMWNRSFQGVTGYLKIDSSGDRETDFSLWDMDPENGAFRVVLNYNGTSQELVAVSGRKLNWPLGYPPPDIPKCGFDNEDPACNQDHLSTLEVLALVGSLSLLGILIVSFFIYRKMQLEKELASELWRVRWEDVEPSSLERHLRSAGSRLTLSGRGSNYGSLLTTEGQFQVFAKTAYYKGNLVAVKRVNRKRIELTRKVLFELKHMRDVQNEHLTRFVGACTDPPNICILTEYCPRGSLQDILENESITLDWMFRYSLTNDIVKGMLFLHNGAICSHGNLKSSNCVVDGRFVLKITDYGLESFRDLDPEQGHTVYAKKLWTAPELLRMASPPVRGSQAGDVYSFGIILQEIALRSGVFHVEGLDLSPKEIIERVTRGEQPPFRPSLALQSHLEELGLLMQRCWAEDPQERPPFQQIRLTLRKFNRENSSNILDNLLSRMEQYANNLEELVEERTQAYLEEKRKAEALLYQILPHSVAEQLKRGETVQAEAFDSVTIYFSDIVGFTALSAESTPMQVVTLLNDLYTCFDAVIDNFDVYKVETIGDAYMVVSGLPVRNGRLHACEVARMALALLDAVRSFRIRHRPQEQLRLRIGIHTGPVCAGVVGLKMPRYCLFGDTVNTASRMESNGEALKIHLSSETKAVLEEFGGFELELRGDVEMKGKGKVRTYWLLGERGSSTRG
# GC-B act – GC-B (human) receptor activation; HEK293-GC-B cells, CNP EC30, cGMP TR-FRET; 0% at EC30 CNP, 100% saturating CNP; activation, % at 10 µM; AID 1920062; hit rate 0.11% among 370,000;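 active = activation at 10 µM reaching about 35% in either raw or pattern-adjusted values, limit read from the data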
# NadD block – NadD (S. aureus) enzyme inhibition. inhibition, % at 20 µM. hit rate 0.78% among 360,000. purified NadD enzyme, colorimetric absorbance read-out; in the data active = inhibition above about 26%
# NadD conf – confirmation of Staphylococcus aureus NadD inhibitors | shares compounds with NadD block | purified S. aureus NadD, colorimetric enzyme assay | inhibition, % at 20 µM | hit rate 13% among 2,000 | AID 624309; in the data active = inhibition mostly above about 42%, no sharp cut-off; inactive = mostly below about 42%
# Numbers without * were called inactive; . = not tested or not shown. Shown are actives, neighbours in structure and some others; about 1.5% of the full set was active somewhere.
SMILES,Neddylation inh,GC-A act,GC-B act,NadD block,NadD conf
Cc1cccc(C(=O)Nc2sc3c(c2C(=O)O)CCC3)c1,30,2,-9,-1,.
CCCCN1CN2Cc3cc(F)ccc3C2CS1(=O)=O (configuration not stated),.,0,-1,.,.
Cc1ccc(NC(=O)NNC(=O)CSC2CCc3ccccc32)c(C)c1 (configuration not stated),.,2,5,.,.
COc1ccc(/C=C/C(=O)NCC(=O)N/N=C/c2cc(Br)ccc2OCc2ccccc2)cc1,9,-5,-7,28*,-1
O=C(Cn1c2ccccc2c(=O)c2ccccc21)N/N=C/c1cc([N+](=O)[O-])ccc1N1CCCCCC1,17,-10,0,50*,3
C/C(=N\NC(=S)Nc1ccc(C)cc1)c1cccc(N)c1,34,4,3,27*,17
c1ccc(-c2ccc(CN3C[C@@H]4C(c5ccccc5)C5(c6cccnc6)CC4(C5)[C@H]3c3ccccc3)cc2)cc1 (some centres not stated),-21,-5,-8,52*,28
COc1cc(Br)cc(/C=C/c2ccc3cccc(O)c3n2)c1O,-6,-1,-4,34*,26
CSc1cccc(NC(=S)NN/C(=N/S(=O)(=O)c2ccccc2)N2CCCC2)c1,.,1,0,.,.
COc1ccc(C(=O)OCCN(C)C2CN(Cc3cn(Cc4cccc(F)c4)nn3)S(=O)(=O)C2)cc1OC (configuration not stated),.,2,-1,.,.
NC(=O)[C@H]1CC2(CC(c3cccc(NC(=O)CC(c4ccccc4)c4ccccc4)c3)=NO2)CN1C(=O)c1ccccc1C(=O)c1ccccc1 (some centres not stated),-52,1,2,44*,30
C/C(Cl)=C/Cn1c(NCCN(C)C)nc2c1c(=O)n(C)c(=O)n2C,0,0,0,1,.
Cc1cc2nc(-c3ccc(SCC(=O)Nc4ccc(S(=O)(=O)NC5CC5)cc4)nc3)[nH]c2cc1C,5,2,-1,40*,44
O=C(c1cccc(S(=O)(=O)N2CCN(c3ccc(F)cc3)CC2)c1)N1CCN(c2ccccc2O)CC1,2,-3,3,38*,9
COc1ccccc1CCn1cnc(-c2cccc(F)c2)c1C(C)C,.,-2,3,.,.
Nc1ccccc1Sc1nc2ccccc2[nH]1,2,1,2,34*,34
CC(C)[C@H](NC(=O)c1ccco1)C(=O)N1CCC[C@H]1C(=O)NCc1ccccc1,.,3,-2,.,.
CNC12CCc3cc(OC)c(OC)c(c31)-c1cc3c(cc1C2)OCO3 (configuration not stated),.,-1,0,.,.
Cc1cc2cc(C(c3nnnn3Cc3ccccc3)N3CCc4ccccc43)c(=O)[nH]c2cc1C (configuration not stated),11,1,-2,28,.
COc1ccc(-c2ccc3[nH]c4c(c3c2)CCN2C[C@@H]([C@H](C)OC(=O)Nc3cc(Cl)cc(Cl)c3)[C@@H](N(C)C(=O)Nc3cc(Cl)cc(Cl)c3)C[C@@H]42)cc1,-72,-1,1,38*,1
O=C(N/N=C/c1cc([N+](=O)[O-])ccc1Cl)c1cc(-c2ccccc2)nc2ccccc12,-8,7,-7,36*,-1
O=C1NC[C@H](Cc2ccc(O)cc2)N(C[C@@H]2CCCN2C[C@H](Cc2ccccc2)N2C[C@H](Cc3ccc(O)cc3)N(CCc3ccccc3)C(=O)C2=O)C1=O,-2,0,4,18,.
Cc1nc(/N=C(\N)NC(=O)c2ccccc2)nc2ccccc12,-10,6,-5,3,.
O=C1N[C@@H](Cc2ccccc2)C(=O)N2[C@H]1C[C@]1([C@]34C[C@H]5C(=O)N[C@@H](Cc6ccccc6)C(=O)N5[C@H]3N(S(=O)(=O)c3ccccc3)c3ccccc34)c3ccccc3N(S(=O)(=O)c3ccccc3)[C@H]21,-16,1,1,38*,45
CCOC1=C2[C@H](c3ccccc3)N(S(=O)(=O)c3ccc(C)cc3)[C@H](C(C)C)[C@H]2C(C#N)(C#N)C(C#N)(C#N)C1,.,-19,-14,.,.
SMILES,Neddylation inh,GC-A act,GC-B act,NadD block,NadD conf
COC(=O)C1CN(CCc2ccccc2)CCS(=O)(=O)N1Cc1ccccc1 (configuration not stated),.,0,-3,.,.
Cn1c(SCc2c(Cl)cccc2Cl)nnc1-c1ccc2nonc2c1,-20,-2,3,-4,.
CC(C)(C)n1nc2c(c1NC(=O)c1ccc(S(=O)(=O)N3CCCC3)cc1)CSC2,1,1,1,31*,48*
CN(C(=O)[C@@H]1CC=C[C@@H]2CCN(C3CCCCC3)C(=O)[C@@H]21)c1ccccc1,.,-4,-7,.,.
COC(=O)C1=C(O)/C(=C\c2ccc(CNC(=O)C(=O)Nc3ccc(C)cc3)o2)N=C1C,-3,0,-7,32*,8
Cc1ccc(CNC(=O)c2ccc(N3CCC4(CC3)CC(c3ccccc3)=NO4)c(NC(=O)c3ccc(Cl)c([N+](=O)[O-])c3)c2)cc1,-14,2,10,36*,-4
O=C1NC[C@H](Cc2ccccc2)N(C[C@@H]2CCCN2C[C@H](Cc2ccccc2)N2C[C@H](Cc3ccc(O)cc3)N(CCc3ccccc3)C(=O)C2=O)C1=O,-8,6,6,44*,49*
NC(=O)[C@H]1CC2(CC(c3cccc(NC(=O)CC(c4ccccc4)c4ccccc4)c3)=NO2)CN1C(=O)C(c1ccccc1)c1ccccc1 (some centres not stated),-56,4,1,33*,27
COc1c(C)oc2cc(O)ccc2c1=O,.,3,2,1,.
[O-]/C(=C(\C(=S)Nc1ccccc1F)[n+]1ccccc1)c1ccc(-c2ccccc2)cc1,-12,1,3,31*,3
Cc1sc2nc(C3CC3)nc(N3CCN(S(=O)(=O)c4ccc(F)cc4)CC3)c2c1C,-43,-3,-7,35*,6
c1ccc2sc(-c3csc4c3CCNC4)nc2c1,.,-1,-4,.,.
CC(NC(=O)Cc1cccs1)c1ccccc1 (configuration not stated),-8,4,1,-3,.
CS(=O)(=O)N1CCc2cc(-c3csc(NC(=O)C(c4ccccc4)c4ccccc4)n3)ccc21,-46,-3,-10,30*,31
CCCCNC(=O)c1cn(CC)c2cc(N3CCN(C)CC3)c(F)cc2c1=O,.,5,-1,2,.
C=CCOC(=O)N[C@H](c1ccc2ccccc2c1)[C@H](C)/C=C/CC(=O)OC,.,-2,-12,.,.
O=C1C(Cc2ccccc2)Nc2ncnc(N3CCN(c4ccccc4)CC3)c2N1Cc1ccc(Cl)cc1 (configuration not stated),-13,-1,-6,41*,9
Cc1ccccc1-c1nc(CS(=O)CC(=O)NCc2ccccc2)c(C)o1 (configuration not stated),-10,-3,3,-2,.
N#C/C(=C\c1ccc(Oc2ccc(C(F)(F)F)cc2[N+](=O)[O-])cc1)c1nc2ccccc2[nH]1,13,4,3,40*,11
